Structures are written as SMILES. Screen size: about 340,000 compounds; about 2,100 (0.62%) were called active. The list is a sample of the results. Potency and affinity values are given separately. Unmarked numbers belong to inactive results.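 The calls were made as follows: active = first-screen hits whose inhibition reached a set limit at any dose in the follow-up dose series; inconclusive = inhibition above the set first-screen limit but never retested; inactive = the rest.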

Experimental findings from PubChem BioAssay AID624330 (Southern Research Specialized Biocontainment Screening …, 2012) are described below.

In this assay the target is Rac GTPase-activating protein 1 (Homo sapiens) (UniProt Q9H0H5). The experiment in a line: MgcRacGAP GTPase-activating activity inhibitors, confirmation, biochemical, ADP Hunter fluorescence, primary and confirmatory (AID 624330).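 Also: fluorescence reports GDP produced by GAP-driven GTP hydrolysis.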 The conditions noted are these: MgcRacGAP-stimulated Rac1 GTP hydrolysis, at 30 µM, hits give high values, GST-tagged Rac1 F28L mutant substrate.
Chain of Rac GTPase-activating protein 1 (Homo sapiens) (Q9H0H5 whole entry, looked up): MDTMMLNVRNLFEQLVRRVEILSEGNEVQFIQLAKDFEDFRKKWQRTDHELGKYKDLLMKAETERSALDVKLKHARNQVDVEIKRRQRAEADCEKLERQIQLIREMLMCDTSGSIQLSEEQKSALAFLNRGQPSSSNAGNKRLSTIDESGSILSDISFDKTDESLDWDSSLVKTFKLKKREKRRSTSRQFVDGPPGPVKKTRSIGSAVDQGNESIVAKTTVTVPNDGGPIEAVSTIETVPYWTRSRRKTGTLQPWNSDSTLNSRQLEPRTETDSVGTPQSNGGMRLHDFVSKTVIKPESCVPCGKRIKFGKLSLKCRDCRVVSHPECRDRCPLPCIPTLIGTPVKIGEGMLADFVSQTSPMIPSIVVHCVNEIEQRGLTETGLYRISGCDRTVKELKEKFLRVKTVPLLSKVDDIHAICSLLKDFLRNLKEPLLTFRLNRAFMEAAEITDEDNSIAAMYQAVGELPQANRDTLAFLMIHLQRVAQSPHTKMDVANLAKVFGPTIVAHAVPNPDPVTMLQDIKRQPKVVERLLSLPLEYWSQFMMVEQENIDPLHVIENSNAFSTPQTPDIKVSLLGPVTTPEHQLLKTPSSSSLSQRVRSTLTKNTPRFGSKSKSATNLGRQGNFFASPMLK
Regarding `O=S(=O)(Nc1ccc(-c2ccc(NS(=O)(=O)c3ccccc3)cc2)cc1)c1ccccc1`, the inhibition is -20.9%.
`COc1ccc(NC(=O)/C(Cl)=C(/Cl)S(=O)(=O)Cc2ccccc2)cn1`: the inhibition was 25.6%.
For the compound `COc1ccc(NC(=O)Cc2ccccc2)cn1`, the inhibition was 3.42%.
With `COc1ccc(NC(=O)C(Cl)=C(Cl)Cl)cn1` the figure was 6.63%.
With `COc1ccc(CS(=O)(=O)/C(Cl)=C(/Cl)C(=O)Nc2ccc(OC)nc2)cc1` the figure was 19.4%; with `CC(C)(C)c1nnc2cccc(Cl)n12`, 0.67%.
The figure for `CCN1C(=O)[C@H]2[C@@H](c3ccc(-c4ccc(C(C)=O)cc4)c(OC)c3)N3CCCC[C@@]3(C(=O)OC)[C@H]2C1=O` is 5.29%.
For `CCc1cc(=O)oc2cc(OC(C)C(=O)NCc3ccccn3)ccc12` (stereo not given), the inhibition was 7.67%.
`C/C(=N\NC(=O)c1ccc(NS(=O)(=O)c2cccs2)cc1)c1ccc(C(C)(C)C)cc1`: the inhibition is 8.43%.
The figure for `COCCNc1nc(CSc2ccccc2)nc2sc(C)c(C)c12` is 8.51%; for `COCCNCc1ccccc1` it is -2.56%.
Take `Cc1cc(C)cc(NC(=S)N2CCC(NC(=O)c3ccc(F)cc3)CC2)c1`: the inhibition was 4.86%.
With `CCOc1ccc(NC(=O)C(NC(=O)C2CCC(C)CC2)C(C)C)cc1` (stereo not given) the figure was 8.67%; with `COc1cc(/C=C(\C#N)c2[nH]nc(N)c2C#N)cc(OC)c1O`, 0.59%.
As to `COc1ccc(-c2cc(-c3ccc(O)cc3)nc(N)c2C#N)cc1OC`, the inhibition is 11.9%.
In the case of `CCCc1cc(-c2ccc(O)c(OCC)c2)c(C#N)c(N)n1`, the inhibition was -0.99%.
The figure for `CCOc1cc(-c2cc(-c3ccccc3)nc(N)c2C#N)ccc1O` is 38.4%; for `CCOc1cc(-c2cc(-c3ccc(C)cc3)nc(N)c2C#N)ccc1O` it is 16.3%; for `COc1cc(-c2cc(-c3ccc(F)cc3)nc(N)c2C#N)ccc1O` it is 40.9%.
With `CCN(CC(=O)Nc1ccc(C#N)cc1)CC(=O)Nc1ccc2c(c1)OCCO2`, the inhibition was 4.07%.
`CCNC(=O)N1CCC(n2nccc2NC(=O)CCCc2ccccc2)CC1`: the inhibition was 6.88%.
Regarding `COc1ccccc1OCCC(=O)Nc1ccc2c(c1)OCO2`, the inhibition is 2.43%.
With `C=CC[N+](C)(C)CCN1C(=O)C2C(c3ccccc3)C=CC(c3ccccc3)C2C1=O` (stereo not given) the figure was -0.41%.
With `C=CCC(NCc1ccco1)c1ccc(OC)c(OC)c1` (stereo not given) the figure was -6.08%.
The figure for `O=C(Oc1ccc2c(c1)OCC2=O)c1ccccc1` is 0.9%; for `O=c1oc(-c2cccc(S(=O)(=O)N3CCOCC3)c2)nc2ccccc12` it is 13.7%; for `Cc1cccc(NC(=S)NC(=O)/C=C/c2ccccc2)n1` it is -2.63%.
For the compound `CC(C)(C)c1ccc(C(=O)NCC(=O)N2CCC3(CC2)NCCc2[nH]cnc23)cc1`, the inhibition is 11%.
For `O=C(N/N=C\c1ccc(O)c([N+](=O)[O-])c1)c1ccccc1-n1cccc1`, the inhibition is -4.94%.
The figure for `Cc1cccc(/C=N\NC(=O)c2ccccc2-n2cccc2)c1` is 5.46%.
As to `O=C(N/N=C/c1ccc(Br)cc1)c1ccccc1-n1cccc1`, the inhibition is 10.6%.
As for `COc1cc(/C=N/NC(=O)c2ccccc2O)ccc1OCC(=O)Nc1ccccc1`, the inhibition was 14.4%.
With `O=C(N/N=C\c1ccccc1)c1ccccc1-n1cccc1` the figure was 6.39%.
As for `O=C(COc1ccccc1-c1ccccc1)N/N=C/c1ccc2ccccc2c1`, the inhibition was 6.35%.
The figure for `CCOc1cc(/C=N/NC(=O)c2cc(C)n(-c3ccc(F)cc3)c2C)ccc1O` is 16.4%; for `O=C(N/N=C/c1ccc[nH]1)c1ccccc1OCc1ccc(F)cc1` it is 9.06%.
With `CC(=O)c1cccc(S(=O)(=O)NC2CCCCCC2)c1`, the inhibition was 1.69%.
With `COc1ccc(C(C(=O)NC2CCCCC2)N(Cc2ccco2)C(=O)c2ccccn2)c(OC)c1` (stereo not given), the inhibition was 10.7%.
As for `CCCN(CCC)C(=O)c1ccc2c(c1)S(=O)(=O)c1ccccc1C2=O`, the inhibition is 6.12%.
Turning to `NC(=S)Nc1ccc(S(=O)(=O)c2ccc(NC(N)=S)cc2)cc1`, the inhibition is 10.8%.
Regarding `CC1(C)C(=O)OC(c2c3ccccc3cc3ccccc23)C(C)(C)C1=O` (stereo not given), the inhibition is 1.71%.
Turning to `CC(NS(=O)(=O)c1cccc(S(=O)(=O)c2ccccc2)c1)C(=O)O` (stereo not given), the inhibition was -5.11%.
With `CCOC(=O)N1CCN(C(=O)c2cccc(S(=O)(=O)Nc3ccc(F)cc3)c2)CC1` the figure was 4.83%; with `CCOC(=O)C1CCN(c2c(N3CCCC(C(=O)OCC)C3)c(=O)c2=O)CC1` (stereo not given), 4.65%; with `CN(C)CCNC(=O)c1onc(CSc2nc3ccccc3[nH]2)c1C(=O)NCCN(C)C`, 17.3%.
With `Brc1ccc(-c2ccc(/C=N/Nc3nc4ccccc4[nH]3)o2)cc1` the figure was 3.17%; with `COCCNC(=O)/C(C#N)=C/c1ccc(C(=O)O)cc1`, 0.25%.
The figure for `COc1cccc(C(=O)N2CCn3c2nc2ccccc23)c1` is 8.54%.
Consider `O=C(Nc1nnc(C2CCCCC2)s1)C1CC(=O)N(c2ccc(F)cc2)C1` (stereo not given), for which the inhibition is 3.31%.
For the compound `COc1ccc(NC(=O)CSc2ccc3ccccc3c2)cc1S(=O)(=O)N1CCCCC1`, the inhibition was 8.21%.
In the case of `COc1ccc(/C=N/Nc2cc(C)nc3ccccc23)cc1`, the inhibition is 14.7%.
The figure for `Cc1ccc2nc(C)cc(N/N=C/c3cccc(O)c3)c2c1` is 14.1%.
With `COc1cccc2c(N/N=C/c3ccccc3)cc(C)nc12`, the inhibition was 11%.
With `COc1cccc2c(N/N=C/c3ccc(O)c(O)c3)cc(C)nc12` the figure was 27.1%.
Regarding `N#Cc1nc(COc2ccc(F)cc2)oc1N1CCC(Cc2ccccc2)CC1`, the inhibition was 0.56%.
Regarding `N#Cc1ccc(N/N=C/c2ccccc2)c([N+](=O)[O-])c1`, the inhibition is 2.61%.
With `Cc1sc(NC(=O)c2ccc(F)cc2)c(CN2CCCCCC2)c1C` the figure was 13.7%; with `CCn1c(CC(=O)Nc2ccc(Cl)c(Cl)c2)nnc1SCc1ccc(Cl)cc1`, 11.6%.
`Cc1sc2ncn(CC(=O)N3CCCCC3)c(=O)c2c1C`: the inhibition is 6.45%.
As to `O=C(Nc1ccncc1)C1CC(=O)N(c2ccccc2)C1` (stereo not given), the inhibition is 0.29%.
The figure for `CCN1C(=O)[C@H]2[C@@H](c3ccc(Cl)cc3)N3C(=O)CN(Cc4ccccc4)C(=O)[C@@]3(C)[C@H]2C1=O` is 5.83%.
For `CCOc1ccc(NCCC#N)cc1`, the inhibition was 30.3%.
With `N#CCCNc1ccc(OCCC#N)cc1` the figure was 11.4%; with `CCC(=O)Nc1cccc(C(=O)/C=C/c2cc(Br)ccc2OC)c1`, 7.87%.
In the case of `CCC(CO)N=C1CC(C)(C)CC(=O)/C1=C(/O)CCCN1C(=O)c2ccccc2C1=O` (stereo not given), the inhibition was 0.34%.
For the compound `COc1cc2nc(N3CCN(c4cc(C)ccc4C)CC3)nc(N)c2cc1OC`, the inhibition was 4.78%.
The figure for `COc1cc2nc(N3CCN(C(=O)c4ccco4)CC3)nc(N)c2cc1OC` is 17.7%.
Consider `COC(=O)[C@H](CC(C)C)NC(=O)NCCCc1ccccc1`, for which the inhibition was 3.77%.
With `O=C(CCNS(=O)(=O)c1cccc2nsnc12)NCCC1=CCCCC1` the figure was 11.7%; with `Cc1cccc(OCC(=O)Nc2ccc3c(C)cc(=O)oc3c2)c1`, -2.83%; with `CN1CCN(S(=O)(=O)c2ccc(N)cc2)CC1`, -0.77%.
The figure for `Cc1nn(-c2cc(N3CCCCC3)ccc2N)c(=O)c2ccccc12` is 12.5%; for `Nc1nc(N2CCN(c3ccc(F)cc3)CC2)n[nH]1` it is 12.1%.
For `CC(=O)N1CCN(c2ccc([N+](=O)[O-])cc2)CC1`, the inhibition was 5.88%.
With `CC(=O)Nc1ccc(N2CCN(C(C)=O)CC2)cc1` the figure was 8.62%; with `Nc1ccc(N2CCCCC2)cc1N1CCCCC1`, 10.4%; with `N#Cc1ccc(N2CCN(c3ccc(F)cc3)CC2)cc1`, 7.18%.
On to `CN1CCN(c2ccc(C(=O)c3ccc(F)cc3)cc2)CC1`, for which the inhibition was 12.6%.
The figure for `OCC1CCCN(C(=S)NCCc2ccccc2)C1` (stereo not given) is 2.94%; for `O=C(Cn1cnc2c(nnn2Cc2ccc(Cl)cc2)c1=O)NC1CCCC1` it is 7.49%.
For the compound `COc1cc(SC)ccc1C(=O)OCC(=O)NCCC1=CCCCC1`, the inhibition was -5.82%.
The figure for `C=CCn1c(SC(C)C(=O)NC2CC2)nnc1-c1ccoc1C` (stereo not given) is 4.4%; for `CCOc1cccc(C(=O)NNC(=O)C2C3C=CC(C3)C2C(=O)O)c1` (stereo not given) it is 5.45%.
With `CCCN1Cc2cccc(C(=O)NCCc3ccccc3)c2C1=O` the figure was 5.13%.
The figure for `Cc1ccc(-c2nn(-c3ccccc3)cc2C(=O)Nc2ccc(C)c(S(=O)(=O)N3CCOCC3)c2)cc1` is -2.39%.
Take `COc1ccc(C(CNS(=O)(=O)c2ccccc2)N2CCN(C)CC2)cc1` (stereo not given): the inhibition was 1.91%.
With `CCN1CCN(c2ccc(NC(=O)c3ccc(Br)o3)cc2)CC1` the figure was 8.5%; with `O=C(CSc1ccccc1)Nc1ccc(N2CCN(c3ccccc3)CC2)c(F)c1`, 5.08%; with `O=C(Nc1ccc(N2CCN(c3ccccc3)CC2)c(F)c1)C1CC1`, 5.36%.
`CCN1CCN(c2ccc(NC(=O)Cc3ccccc3)cc2)CC1`: the inhibition was 6.87%.
On to `O=C(c1cccs1)N1CCN(c2ccc(F)cc2)CC1`, for which the inhibition was 13.3%.
The figure for `O=C(c1cccs1)N1CCN(c2ccccc2)CC1` is -0.45%; for `Cc1ccccc1C(=O)Nc1cc(NC(=O)c2ccccc2C)cc(C(=O)O)c1` it is 10.1%.
The figure for `O=S(=O)(c1ccc(F)cc1)c1nc(-c2ccccc2)oc1N1CCOCC1` is 9.44%; for `CC(=O)c1cccc(NC(=O)Cn2cnc(S(=O)(=O)N3CCCCC3)c2)c1` it is 2.19%.
